Compound activity deposited in PubChem BioAssay by Johns Hopkins Ion Channel Center.
KCNQ2 enhance = KCNQ2 (rat) channel potentiation | O88943 | CHO-K1 KCNQ2, FluxOR thallium flux fluorescence; hits give high values | B-score at 10 µM | actives 0.54% (n = 310,000) | AID 2239;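 active = fluorescence ratio B-score at least 3 SD of library B-scores, with initial fluorescence B-score within 3 of them, cut at about 5.3 in these data; same plate scores as AID 2156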;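 also: B-score of peak minus minimum over baseline fluorescence ratio after K+ and Tl+ stimulus; positive B-score means potentiation of KCNQ2 with more thallium influx and brighter signal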
KCNQ2 block = blocks the rat KCNQ2 potassium channel; actives 1.1% (n = 310,000); B-score at 10 µM; CHO-K1 KCNQ2, FluxOR thallium flux, 20 min; hits give low values; AID 2156;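 active = fluorescence ratio B-score at most minus 3 library SDs, with starting brightness B-score within 2 library SDs, cut at about -5.5 in these data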
Kir21 confirm = confirmation of mouse Kir2.1 potassium channel inhibitors | shares compounds with KCNQ2 enhance | Kir2.1-expressing cells, FluxOR thallium flux fluorescence; hits give low values | Tl flux remaining, % of negative control (hits give low values), % at 10 µM | actives 41% (n = 2,300) | AID 2032;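 active = Primary-screen hit whose thallium flux fell at least 3 control SD below untreated wells in both duplicates, with normal baseline fluorescence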;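 also: 0% = blank wells without stimulus and 100% = stimulated no-compound controls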
HEK293 Tl flux = parental HEK293 activity in Kir2.1 inhibitor counter-screen | shares compounds with KCNQ2 enhance | parental HEK293 cells, FluxOR thallium flux fluorescence; 0% = unstimulated blank wells | actives 19% (n = 2,300) | FluxOR signal as % of negative control (100 = no effect), % at 10 µM;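 active = dye signal at least 3 control SD above or below untreated wells in both duplicates, raw fluorescence within 3, either direction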;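 also: percent is based on the flux ratio of peak minus minimum fluorescence over baseline F0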
CHO-K1 ctr = parental CHO-K1 activity in KCNQ2 potentiator counter-screen; shares compounds with KCNQ2 enhance; parental CHO-K1 cells, FluxOR thallium flux fluorescence; zero = vehicle mean+3SD, 100% = vehicle-minus-blank window; activity increase over 3SD of controls, % at 10 µM; actives 43% (n = 1,200); AID 2282;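 active = signal rise of at least 3 SD above the untreated control mean, in both duplicate wells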;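 also: counter screen of KCNQ2 potentiator hits so any rise reflects channel-independent effects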
KCNQ1 pot spec = selectivity of KCNQ2 potentiators: effect on human KCNQ1 | shares compounds with KCNQ2 enhance | CHO KCNQ1 stable, FluxOR thallium flux fluorescence; beyond 3SD, as % of vehicle-control signal | activation over 3SD threshold, % at 10 µM | actives 28% (n = 1,200) | AID 2283;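 active = fluorescence ratio rise of at least 3 SD of vehicle wells above their mean, in both replicate wells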;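 also: 0% = vehicle mean plus 3 SD and 100% = vehicle minus unstimulated blank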
KCNQ2 pot confirm = confirmation of rat KCNQ2 potassium channel potentiators | shares compounds with KCNQ2 enhance | CHO-KCNQ2 cells, FluxOR thallium flux fluorescence | potentiation, less the hit threshold, % at 10 µM | actives 68% (n = 1,200) | AID 2287;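 active = fluorescence ratio rising 3 SD or more over the vehicle control mean in both replicates, plus primary screen hit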;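 also: peak minus minimum thallium fluorescence divided by baseline after K/Tl stimulus; 0% = vehicle mean plus 3 SD and 100% = vehicle minus unstimulated blank difference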
Kir2-1 sel = selectivity of KCNQ2 potentiators: effect on mouse Kir2.1 | shares compounds with KCNQ2 enhance | HEK293 Kir2.1, FluxOR thallium flux fluorescence | AID 2345 | actives 2% (n = 1,200) | activity over 3SD threshold, % at 10 µM;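 active = fluorescence ratio rise of at least 3 SD above the vehicle-control mean, seen in both replicates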;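 also: 0% = vehicle mean plus 3 SD and 100% = vehicle minus no-stimulus blank window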
KCNQ2 W236L MoA = KCNQ2 potentiators acting on retigabine-insensitive rat KCNQ2 W236L mutant; shares compounds with KCNQ2 enhance; CHO KCNQ2-W236L, automated patch clamp current; current increase over 3SD of negative controls (%), hits give high values, % at 25 µM; actives 10% (n = 940);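 active = current increase at least 3 SD of the untreated controls above them in both duplicate recordings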
Target sequence (O88943 whole entry W236L, looked up): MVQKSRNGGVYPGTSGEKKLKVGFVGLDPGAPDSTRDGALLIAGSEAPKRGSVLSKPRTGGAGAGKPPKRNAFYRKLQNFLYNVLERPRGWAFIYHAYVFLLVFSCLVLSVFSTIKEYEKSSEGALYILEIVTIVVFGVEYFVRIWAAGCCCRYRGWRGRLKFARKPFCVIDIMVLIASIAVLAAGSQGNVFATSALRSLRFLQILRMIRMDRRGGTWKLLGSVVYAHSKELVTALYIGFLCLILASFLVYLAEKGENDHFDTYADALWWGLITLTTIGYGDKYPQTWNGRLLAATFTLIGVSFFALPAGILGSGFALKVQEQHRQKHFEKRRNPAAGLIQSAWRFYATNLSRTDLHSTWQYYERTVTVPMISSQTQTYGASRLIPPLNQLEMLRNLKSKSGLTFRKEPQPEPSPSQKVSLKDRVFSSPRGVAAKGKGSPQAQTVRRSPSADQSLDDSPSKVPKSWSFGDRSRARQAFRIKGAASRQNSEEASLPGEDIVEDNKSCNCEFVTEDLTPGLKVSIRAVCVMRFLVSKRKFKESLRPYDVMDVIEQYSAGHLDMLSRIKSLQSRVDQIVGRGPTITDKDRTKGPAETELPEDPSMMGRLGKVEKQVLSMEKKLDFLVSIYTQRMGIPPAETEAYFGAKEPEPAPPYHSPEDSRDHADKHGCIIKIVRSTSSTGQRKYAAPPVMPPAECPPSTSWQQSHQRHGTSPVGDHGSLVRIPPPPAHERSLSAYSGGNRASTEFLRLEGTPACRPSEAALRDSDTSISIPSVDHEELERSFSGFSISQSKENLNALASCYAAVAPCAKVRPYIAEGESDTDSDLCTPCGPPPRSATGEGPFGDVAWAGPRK
Starred values were filed as active, the others as inactive; i = inactive; / = no result shown. Hits are enriched below; roughly 1.6% of the tested compounds scored in any of these assays.

SMILES | KCNQ2 enhance | KCNQ2 block | Kir21 confirm | HEK293 Tl flux | CHO-K1 ctr | KCNQ1 pot spec | KCNQ2 pot confirm | Kir2-1 sel | others
S=c1nc(COc2ccccc2)[nH]c2ccccc12 | 20.5* | i | i | 479.0%* | 1.8* | -11.3 | 62.9* | -14.9 | KCNQ2 W236L MoA=i
CCc1cccc2c1Sc1ccccc1CC2N1CCNCC1 (configuration not stated) | / | i | / | / | / | / | / | /
CN(c1ccccc1)c1ccc(/C=C/[N+](=O)[O-])cc1 | / | i | i | i | / | / | / | /
COc1ccc(Cl)cc1NC(=O)CCNC(=O)OCc1ccccc1 | / | i | / | / | / | / | / | /
O=C(Cn1[nH]c(=O)c2ccccc2c1=O)OCC(=O)c1ccc(Br)cc1 | / | i | / | / | / | / | / | /
CC1CCN(CCCOc2ccc(Br)cc2Cl)CC1 | / | i | 38.5%* | i | / | / | / | /
CCOc1cc(N2CCOCC2)c(OCC)cc1NC(=O)CC12CC3CC(CC(C3)C1)C2 | 23.4* | i | i | i | -18.4 | -25.2 | 113.2* | -28.4 | KCNQ2 W236L MoA=0.7%*
Cc1oc(C(C)(C)C)c(CN2CCOCC2)c1C(=O)O | 1.02 | i | / | / | / | / | / | /
Nc1cc(N2CCCCC2)c(Cl)cc1[N+](=O)[O-] | 9.2* | i | i | i | 139.2* | -17.4 | 45.3* | -27.4 | KCNQ2 W236L MoA=27.9%*
Cc1ccc(NC(=O)NCC2CC2(Cl)Cl)cc1 (configuration not stated) | 10.2* | i | i | i | 21.8* | -20.9 | -1.2 | -30.9 | KCNQ2 W236L MoA=i
COc1ccc(Cl)cc1C(=O)N(Cc1nc(-c2cccc(C)c2)no1)C(C)C | / | i | / | / | / | / | / | /
COc1ccc(C(=O)NC(C)C2CC3CCC2C3)c(OC)c1 (configuration not stated) | / | i | / | / | / | / | / | /
COC(=O)c1nccc2c1[nH]c1ccccc12 | / | i | / | / | / | / | / | /
NS(=O)(=O)c1ccc(NC(=O)CSc2nc3ccccc3nc2N2CCOCC2)cc1 | 0.37 | i | / | / | / | / | / | /
O=C(Cc1ccccc1)NCCc1cccc(Cl)c1 | 11.1* | i | i | i | -12.5 | -13.1 | 23.4* | -38.1 | KCNQ2 W236L MoA=i
Cc1onc(-c2ccccc2)c1CNS(=O)(=O)c1cccc(Br)c1 | 0.46 | i | 52.0%* | i | / | / | / | /
COc1ccc(C(C)NC(=S)NC2CCCC2)cc1OC (configuration not stated) | 0.16 | i | / | / | / | / | / | /
COc1ccc(S(=O)(=O)NC(C)C(=O)N2CCCC2)cc1C (configuration not stated) | / | i | / | / | / | / | / | /
COc1ccc(S(=O)(=O)N2CCC(C(=O)N[C@H](C(=O)N3CCCCCC3)C(C)C)CC2)cc1 | / | i | / | / | / | / | / | /
CCCCCCCn1c(=N)n(CC(O)c2ccco2)c2ccccc21 (configuration not stated) | 3.18 | i | 45.0%* | i | / | / | / | /
COc1ccc(Nc2nc(N3CCCC3)c3ccccc3n2)cc1 | 0.61 | i | 21.0%* | i | / | / | / | /
Cc1cc(=O)[nH]c(SCC(=O)N2CCCCC2)n1 | / | i | / | / | / | / | / | /
CCOC(=O)C1CCN(S(=O)(=O)c2ccc(C)c(C)c2)CC1 | 1.19 | i | / | / | / | / | / | /
Oc1c(Br)cc(Br)cc1C=NCc1ccccc1 | / | i | / | / | / | / | / | /
c1ccc(C(c2ccccc2)N2CCN(Cc3nnnn3C3CCCC3)CC2)cc1 | / | i | / | / | / | / | / | /
SMILES | KCNQ2 enhance | KCNQ2 block | Kir21 confirm | HEK293 Tl flux | CHO-K1 ctr | KCNQ1 pot spec | KCNQ2 pot confirm | Kir2-1 sel | others
O=C(O)c1ccccc1C(=O)N(Cc1ccccc1)Cc1ccccc1 | / | i | / | / | / | / | / | /
O=C(COc1ccccc1)NCc1ccccc1 | 0.27 | i | / | / | / | / | / | /
CCCC(c1nnnn1CS(=O)(=O)c1ccc(C)cc1)N1CCN(CC)CC1 (configuration not stated) | 5.47* | i | i | i | 32.5* | -8.5 | 0.3* | -27.8 | KCNQ2 W236L MoA=i
Cc1ccccc1-c1nn(-c2ccc(F)cc2F)cc1CNCCCN(C)C | / | i | / | / | / | / | / | /
CC(=O)Nc1ccc(NC(=O)C2CCCN2C(=O)Nc2ccc(F)c([N+](=O)[O-])c2)cc1 (configuration not stated) | / | i | / | / | / | / | / | /
COc1c(C)cccc1C(=O)NCc1ccc2c(c1)OCO2 | 0.75 | i | / | / | / | / | / | /
O=C(OCCN1CCOCC1)c1ccc2c(c1)OCCO2 | / | i | / | / | / | / | / | /
CCn1c(SCC(=O)Nc2nc3ccc(OC)cc3s2)nc2c1c(=O)n(C)c(=O)n2C | 0.29 | i | / | / | / | / | / | /
CC(=O)Nc1ccc(NC(=O)c2ccccc2N(C)S(=O)(=O)c2ccccc2)cc1 | / | i | / | / | / | / | / | /
O=C(NCCc1ccc(Cl)cc1)C1(c2ccccc2)CC1 | / | i | 33.5%* | i | / | / | / | /
COc1ccc(CC(=O)N(Cc2ccccc2)c2ccc(C)cc2)cc1OC | / | i | / | / | / | / | / | /
CC(c1ccon1)N(C)Cc1cn(C)nc1-c1cccc(Cl)c1 (configuration not stated) | 0.08 | i | / | / | / | / | / | /
CCN(CC)CCCn1c2c(c(SCC(=O)Nc3ccccc3Cl)nc1=O)CCC2 | / | i | / | / | / | / | / | /
COc1ccc(CC(=O)NNC(=O)c2ccc(NC(C)=O)cc2)cc1 | 0.3 | i | / | / | / | / | / | /
COc1ccc(C(=O)/C(=C\c2ccco2)N2C=CC=CC2=C(C#N)C#N)cc1 | / | i | 70.0%* | 61.0%* | / | / | / | /
Cc1ccc(S(=O)(=O)N(C)CC(=O)Nc2nnc(CC(C)C)s2)cc1 | 1.78 | i | / | / | / | / | / | /
CCCCN=C1CC(C)(C)CC(=O)/C1=C(/O)CCC | 2.61 | i | / | / | / | / | / | /
c1coc(CN=C2NC(=NCc3ccco3)c3ccccc32)c1 | / | i | 35.0%* | i | / | / | / | /
O=C(COCCOCC(=O)N(c1ccccn1)C1CCCCC1)N(c1ccccn1)C1CCCCC1 | 0.07 | i | / | / | / | / | / | /
COc1ccccc1-c1c(C)oc2cc(OC(=O)c3ccco3)ccc2c1=O | 0.01 | i | 69.5%* | i | / | / | / | /
CSc1ccc(NC(=O)NCCCN2CCC(Cc3ccccc3)CC2)cc1 | / | i | 63.5%* | i | / | / | / | /
Cc1nc(-c2ccc(Cl)cc2)sc1C1(C)CC(c2cccc(F)c2)=NO1 (configuration not stated) | / | i | / | / | / | / | / | /
